# Data: the supplement of paper PMC3545927
# Some of the results follow. The hit rate among all sequences tested is not known here.
# Target: furin, P09958
# Assay: furin cleavage Z-score vs untreated control; higher = more cleavage, active = 3.5 or more, inactive = 1 or less, 8 variable residues between constant flanks
# Summary of the method: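 The cleavage Z-score is the log read count relative to furin-free reactions, lowess-adjusted and scaled by median absolute deviation. Counts came from sequencing DNA released from bead-bound 8-mer peptide–cDNA fusions after digestion with purified furin for 7.5, 15 or 30 min.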
# 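Note: purified furin at 1:10 enzyme:substrate in 50 mM HEPES pH 7.5.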
# furin, P09958, sequence (P09958 whole entry): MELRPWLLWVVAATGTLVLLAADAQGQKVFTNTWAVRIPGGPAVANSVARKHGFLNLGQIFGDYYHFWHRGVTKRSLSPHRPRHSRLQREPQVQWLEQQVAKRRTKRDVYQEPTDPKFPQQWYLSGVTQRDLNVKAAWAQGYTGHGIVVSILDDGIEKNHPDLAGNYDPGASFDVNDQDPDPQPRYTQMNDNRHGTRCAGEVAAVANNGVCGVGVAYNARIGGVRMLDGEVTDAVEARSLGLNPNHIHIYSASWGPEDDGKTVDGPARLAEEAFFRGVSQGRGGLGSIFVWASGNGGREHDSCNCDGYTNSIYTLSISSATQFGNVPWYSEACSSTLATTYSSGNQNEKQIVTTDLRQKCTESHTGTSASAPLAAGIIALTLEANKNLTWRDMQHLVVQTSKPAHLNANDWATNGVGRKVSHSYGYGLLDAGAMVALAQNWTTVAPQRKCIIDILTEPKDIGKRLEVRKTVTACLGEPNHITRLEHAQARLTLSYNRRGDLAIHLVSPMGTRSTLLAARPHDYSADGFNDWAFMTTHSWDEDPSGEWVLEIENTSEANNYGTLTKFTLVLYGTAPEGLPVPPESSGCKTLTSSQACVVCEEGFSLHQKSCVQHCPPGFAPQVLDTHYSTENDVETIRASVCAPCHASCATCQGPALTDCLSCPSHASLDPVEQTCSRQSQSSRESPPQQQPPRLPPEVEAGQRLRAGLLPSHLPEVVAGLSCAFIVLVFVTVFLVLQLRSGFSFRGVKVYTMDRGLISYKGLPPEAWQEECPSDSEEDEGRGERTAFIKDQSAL
Sequence,furin cleavage Z-score (7.5 min),furin cleavage Z-score (15 min),furin cleavage Z-score (30 min)
CAMEECNQHLAGNASASA [HC38],0.469 (inactive),2.66,0.708 (inactive)
CARCARSSFTAGNASASA [FS-2895],-1.39 (inactive),-0.507 (inactive),-0.615 (inactive)
CAVPAKSVCGAGNASASA [HC409],-1.6 (inactive),0.783 (inactive),-0.986 (inactive)
CALHCPTDCFAGNASASA [HC450],0.987 (inactive),-0.346 (inactive),0.0192 (inactive)
CAHSYSPGEIAGNASASA [HC1608],-0.391 (inactive),-1.22 (inactive),-0.845 (inactive)
CAYHHKFNSSAGNASASA [HC382],-0.863 (inactive),-0.739 (inactive),-0.583 (inactive)
CATVGRVKRFAGNASASA [FS-306],9.9 (active),9.6 (active),9.08 (active)
CAARPRWIWFAGNASASA [HC1654],0.126 (inactive),1.51,1.36
CAARNRQKRFAGNASASA [FS-1308],9.16 (active),10.4 (active),8.81 (active)
CAGPGREDRFAGNASASA [FS-1590],0.0501 (inactive),-0.782 (inactive),0.43 (inactive)
CAVCARAQAPAGNASASA [HC957],-0.611 (inactive),-0.626 (inactive),0.901 (inactive)
CAPIDTTIMAAGNASASA [HC1437],-1.63 (inactive),0.33 (inactive),-1.75 (inactive)
CAMVECSQHLAGNASASA [HC1690],1.97,0.64 (inactive),0.696 (inactive)
CAHDVVCCSMAGNASASA [HC2115],-0.409 (inactive),-0.66 (inactive),0.0366 (inactive)
CAVKCCSMSYAGNASASA [HC2014],-0.221 (inactive),0.288 (inactive),-1.16 (inactive)
CALSFRLKRNAGNASASA [FS-1372],12.3 (active),11.1 (active),9.61 (active)
CAQLRRYPRNAGNASASA [FS-1249],10 (active),10.4 (active),8.2 (active)
CANSTALNCNAGNASASA [HC372],1.61,1.23,0.944 (inactive)
CAQLRRLKRNAGNASASA [FS-284],13 (active),12.1 (active),9.76 (active)
CAQLRRHIDLAGNASASA [HC289],-1.12 (inactive),0.114 (inactive),0.176 (inactive)
CATARHTPVNAGNASASA [HC1570],-0.556 (inactive),-0.38 (inactive),-0.627 (inactive)
CAASAYQVRNAGNASASA [HC255],2.82,-0.339 (inactive),0.446 (inactive)
CAVYYLTRDPAGNASASA [HC1561],-0.916 (inactive),-0.905 (inactive),-0.163 (inactive)

Sequence,furin cleavage Z-score (7.5 min),furin cleavage Z-score (15 min),furin cleavage Z-score (30 min)
CAEEVSFRVGAGNASASA [HC1232],0.0764 (inactive),1.08,-0.114 (inactive)
CATVVTSTWVAGNASASA [HC2158],0.721 (inactive),0.128 (inactive),0.308 (inactive)
CAINSVWKDLAGNASASA [HC1430],0.0949 (inactive),0.0646 (inactive),0.992 (inactive)
CAFCCRKKRRAGNASASA [FS-586],3.8 (active),4.73 (active),5.93 (active)
CAEILRKSRRAGNASASA [HC1297],-0.468 (inactive),1.48,-0.599 (inactive)
CAHSERKKRRAGNASASA [FS-249],8.63 (active),10.6 (active),10.2 (active)
CAAGIAYFSMAGNASASA [HC339],-0.0596 (inactive),0.534 (inactive),-0.966 (inactive)
CAQGNRWRRSAGNASASA [FS-139],14.1 (active),13 (active),9.79 (active)
CAGGSRWRRSAGNASASA [FS-124],6.79 (active),5.09 (active),5.21 (active)
CAITYSTYGKAGNASASA [HC806],0.0361 (inactive),-1.76 (inactive),1.03
CAAGQRLRRDAGNASASA [FS-395],12 (active),10.2 (active),8.42 (active)
CAAVPRLRRDAGNASASA [FS-644],11.8 (active),12.1 (active),8.75 (active)
CACVPRMRRPAGNASASA [FS-753],0.288 (inactive),-2.19 (inactive),0.777 (inactive)
CAAVGRAGRDAGNASASA [FS-11],0.567 (inactive),1.42,0.637 (inactive)
CAGDVVCCSMAGNASASA [HC2116],0.0391 (inactive),-0.825 (inactive),-0.011 (inactive)
CAVVCASMSYAGNASASA [HC81],0.42 (inactive),1.25,-0.0546 (inactive)
CAVLVRKRRAAGNASASA [FS-1178],12 (active),12.9 (active),8.97 (active)
CAGAPLGGAAAGNASASA [HC231],-0.433 (inactive),-0.224 (inactive),-0.596 (inactive)
CAVLVVLLLFAGNASASA [HC346],-1.01 (inactive),-0.224 (inactive),-0.108 (inactive)
CAGGPRKRRAAGNASASA [FS-26],5.06 (active),5.01 (active),3.88 (active)
CAKSYRKRRAAGNASASA [FS-47],9.96 (active),10.6 (active),7.5 (active)
CASQRRKRRAAGNASASA [FS-381],6.33 (active),6.94 (active),4.52 (active)
CAVLVGGVLAAGNASASA [HC991],-0.269 (inactive),-2.26 (inactive),-1.24 (inactive)
